Test results reported in PubChem BioAssay (Tox21).
Inconclusive results are not listed. Activity calls are given as the source filed them. Calls come from the whole dose curve.

Experiment: qHTS assay for small molecule agonists of the antioxidant response element (ARE) signaling pathway - cell viability counter screen (AID 743203); note: nearly all actives have a fitted effect of over 55% in size
Conditions: ARE-bla HepG2 viability, CellTiter-Glo luminescence, 16 h; series mostly up to 73.3 µM; viability change, negative = cytotoxic: at the top concentration
Excerpt: National Center for Advancing Translational Sciences [NCATS]
NIH Chemical Genomics Center [NCGC]
U.S. Environmental Protection Agency [EPA]
National Institutes of Environmental Health Sciences [NIEHS]
National Toxicology Program [NTP]
U.S. Food and Drug Administration [FDA]
Oxidative stress has been implicated in the pathogenesis of a variety of diseases ranging from cancer to neurodegeneration. The antioxidant response element (ARE) signaling pathway plays an important role in the amelioration of oxidative stress. The CellSensor ARE-bla HepG2 cell line (Invitrogen) can be used for analyzing the Nrf2/antioxidant response signaling pathway. Nrf2 (NF-E2-related factor 2) and Nrf1 are transcription factors that bind to AREs and activate these genes. The CellSensor ARE-bla Hep G2 cell line contains a beta-lactamase reporter gene under control of the Antioxidant Response Element (ARE) stably integrated into HepG2 cells. The activation of the report gene under culture conditions can be detected by fluorescence intensity. This cell line has been used to screen the Tox21 10K compound library to identify agonists that induce oxidative stress. The cytotoxicity of the Tox21 compound library against the ARE-bla cell line was tested in parallel by measuring the cell viability using CellTiter-Glo assay (Promega, Madison, WI) in the same wells.
Tox21 Assay Protocol Summary:
ARE-bla HepG2 cells were dispensed at 2,000 cells/5 ul/well in 1536-well white wall/solid bottom plates using a Multidrop Combi (ThermoFisher Scientific, Waltham, MA) dispenser. After the assay plates were incubated at 37C/5% CO2 for 5 hrs, 23 nL of compounds dissolved in DMSO, positive controls or DMSO only was transferred to the assay plate by a pintool work station (Kalypsys, San Diego, CA). The plates were incubated at 37C/5% CO2 for 16 hrs, followed by addition of 4 ul/well of CellTiter-Glo reagent into the assay plates using a Flying Reagent Dispenser (Aurora Discovery, San Diego, CA). After 30 min incubation at room temperature, the luminescence intensity in the assay plates was measured using a ViewLux (PerkinElmer, Shelton, CT) plate reader.
% is set by controls: 0 for no effect and ±100 for the full control effect; potency is the fitted concentration of half-maximal effect.

Compound	viability change, negative = cytotoxic	Potency
CCOP(=S)(OCC)SCSCC	-0.185% (inactive)	–
CC1(C)[C@H](C=C(Cl)Cl)[C@@H]1C(=O)O[C@@H](C#N)c1cccc(Oc2ccccc2)c1	-5.5% (inactive)	–
CCC(Cl)CCl (stereo not given)	2.17% [at 94.8 µM] (inactive)	–
CC(C)=CCOc1c2occc2cc2ccc(=O)oc12	6.96% (inactive)	–
Brc1ccc(Oc2ccccc2)cc1	–	inactive
CC(=O)c1cc2c(cc1C)C(C)(C)C(C)CC2(C)C (stereo not given)	-25.8% (inactive)	–
Nc1nc(N)nc(N)n1	-1.25% [at 94.8 µM] (inactive)	–
CCCCCCCCCC(=O)O[C@H]1CC[C@H]2[C@@H]3CCC4=CC(=O)CC[C@@H]4[C@H]3CC[C@]12C	-1.89% (inactive)	–
CC(C)(CCl)C(=O)Cl	-0.424% (inactive)	–
O=C1c2ccccc2C(=O)C1C(=O)C(c1ccccc1)c1ccccc1	1.24% (inactive)	–
CN(N=O)c1ccc([N+](=O)[O-])cc1	6.55% (inactive)	–
CCCN(CC1CC1)c1c([N+](=O)[O-])cc(C(F)(F)F)cc1[N+](=O)[O-]	0.794% (inactive)	–
COC(=O)c1cncn1C(C)c1ccccc1 (stereo not given)	-1.96% (inactive)	–
CC[C@H]1C[C@H]2[C@@H]3CCC4=CC(=O)CC[C@@H]4[C@H]3CC[C@]2(C)[C@H]1O	-7.27% (inactive)	–
CC(=O)C(C)(C)C	-13.2% [at 94.8 µM] (inactive)	–
C=CC(C)=O	2.92% (inactive)	–
NC(=O)CI	-7.41% [at 94.8 µM] (inactive)	–
NS(=O)(=O)C(F)(F)C(F)(F)C(F)(F)C(F)(F)C(F)(F)C(F)(F)C(F)(F)C(F)(F)F	–	68.6 µM (active)
CCCN(CCC)c1c([N+](=O)[O-])cc(S(C)(=O)=O)cc1[N+](=O)[O-]	-0.843% (inactive)	–
O=C1C(=O)c2cccc3cccc1c23	7.95% (inactive)	–

Compound	viability change, negative = cytotoxic	Potency
CN1C[C@H](CNC(=O)OCc2ccccc2)C[C@@H]2c3cccc4c3c(cn4C)C[C@H]21	–	33.5 µM (active)
N#Cc1ccc(Cl)cc1	7.89% (inactive)	–
CNC(C)Cc1ccccc1OC (stereo not given)	8.93% (inactive)	–
COc1cc(Cl)c(OC)cc1Cl	4.12% (inactive)	–
Oc1ccc(Cl)c(Cl)c1Cl	-17.4% [at 94.8 µM] (inactive)	–
CO/N=C(/C(=O)OC)c1ccccc1COc1ccccc1C	2.01% (inactive)	–
COc1ccc(-c2ccccc2)cc1NNC(=O)OC(C)C	7.92% [at 94.8 µM] (inactive)	–
COC(=O)C(Br)CBr (stereo not given)	-2.53% (inactive)	–
CCCC(=O)Cl	2.58% (inactive)	–
Cc1c(F)c(F)c(COC(=O)C2C(/C=C(\Cl)C(F)(F)F)C2(C)C)c(F)c1F (stereo not given)	-4.91% (inactive)	–
N#CCc1ccccc1	-4.65% [at 94.8 µM] (inactive)	–
CCN(C)N=O	1.11% (inactive)	–
C=C(C#N)CCC#N	4.45% (inactive)	–
NNC(=O)c1cccnc1	-4.68% [at 94.8 µM] (inactive)	–
O=C(NC(=O)c1c(F)cccc1F)Nc1ccc(OC(F)(F)C(F)OC(F)(F)F)c(Cl)c1 (stereo not given)	-2.1% (inactive)	–
COC(=O)C(C)N(C(=O)Cc1ccccc1)c1c(C)cccc1C (stereo not given)	14.2% (inactive)	–
CCc1ccc(C(=O)NN(C(=O)c2cc(C)cc(C)c2)C(C)(C)C)cc1	-1.17% (inactive)	–
O=[N+]([O-])c1cc(C(F)(F)F)cc([N+](=O)[O-])c1Cl	-2% [at 94.8 µM] (inactive)	–
O=C(O)c1ccccc1C(=O)Nc1cccc2ccccc12	0.0999% (inactive)	–
Nc1ccc([N+](=O)[O-])cc1[N+](=O)[O-]	4.04% (inactive)	–
